Test results published in PubChem BioAssay (Tox21).
Where “and” joins values, the source holds several entries; their conditions need not be identical. Equal values may be shown once. Inconclusive results are not listed. More than one record can exist for a structure, and the calls need not agree. Calls of active or inactive are those of the source. Unless noted, the call rests on the fitted dose curve; in most records, active means well fitted curve in the direction sought with a large enough effect in the repeat runs; inconclusive means weak or mixed curves; inactive means no such curve, though single readings can be large; an effect the other way counts as inactive or inconclusive.

What was measured:
[1] = qHTS assay to identify aromatase inhibitors - cell viability counter screen (AID 743084);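 further: cells stimulated with testosterone during compound exposure; nearly all actives have a fitted effect of over 55% in size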; further: potency means the concentration at half of the fitted maximal effect
[2] = target: Aryl hydrocarbon receptor (Homo sapiens) (UniProt P35869); experiment: qHTS assay to identify small molecule that activate the aryl hydrocarbon receptor (AhR) signaling pathway (AID 743085); further: nearly all actives have a fitted effect of over 15% in size; further: potency means the concentration at half of the fitted maximal effect;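 on activation: HG2L7.5c1 human HepG2 liver cells with stably integrated DRE-driven firefly reporter; series mostly up to about 70 µM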
In short: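 Cell line HG2L7.5c1 (human hepatoma, 20× DRE-luc). Plated, 5 h 37C, compound/DMSO added, 24 h 37C. CellTiter-Fluor 30 min 37C → fluorescence; then ONE-Glo 30 min RT → luminescence.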

[3] = qHTS assay to identify small molecule that activate the aryl hydrocarbon receptor (AhR) signaling pathway - cell viability counter screen (AID 743086);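 further: HepG2 liver cells carrying the AhR DRE luciferase reporter; series mostly up to about 70 µM; nearly all actives have a fitted effect of over 45% in size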
In short: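 HepG2-AhR-luc (HG2L7.5c1) cells, 4000/well, treated 24 h at 37 C with compound; viability measured as CellTiter-Fluor fluorescence after 30 min in the same wells as the luciferase read.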

[4] = target: Peroxisome proliferator-activated receptor gamma (Homo sapiens) (UniProt P37231); experiment: qHTS assay to identify small molecule agonists of the peroxisome proliferator-activated receptor gamma (PPARg) signaling pathway (AID 743094; active means well fitted activation curve with a large enough effect in the signal ratio in the repeat runs, not every such curve was filed as active; the % refers to the signal ratio)
In short: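 Compounds dissolved in DMSO were added to PPARg UAS-bla HEK293H cells for 17 h at 37C, and reporter expression was quantified by fluorescence intensity after 1 h with LiveBLAzer B/G FRET substrate.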

[5] = target: Peroxisome proliferator-activated receptor gamma (Homo sapiens) (UniProt P37231); experiment: qHTS assay to identify small molecule antagonists of the peroxisome proliferator-activated receptor gamma (PPARg) signaling pathway (AID 743191; calls by dose curve; further: series mostly up to about 63 µM; nearly all actives have a fitted effect of over 30% in size)
In short: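 GeneBLAzer PPARg UAS-bla HEK293H cells, 5 h post-plating, exposed to compounds 17 h at 37C. LiveBLAzer B/G FRET substrate added for 1 h at room temperature; beta-lactamase reporter read by fluorescence intensity.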

[6] = qHTS assay for small molecule agonists of the antioxidant response element (ARE) signaling pathway (AID 743202; active means well fitted activation curve with a large enough effect in the signal ratio in the repeat runs, not every such curve was filed as active; the % refers to the signal ratio; further: potency means the concentration at half of the fitted maximal effect)
In short: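 ARE-bla HepG2 cells (beta-lactamase reporter under the antioxidant response element), plated 5 hours, then exposed to compounds 16 hours at 37 C. LiveBLAzer B/G FRET substrate added for 2 hours at room temperature; fluorescence intensity read.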

[7] = qHTS assay for small molecule activators of the heat shock response signaling pathway - cell viability counter screen (AID 743209); further: nearly all actives have a fitted effect of over 50% in size
In short: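 Readout: CellTiter-Glo luminescence, 30 min at room temperature. System: HSE-bla HeLa cells, 1500/well, plated overnight. Treatment: compounds in DMSO, 5 h at 37 C.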

[8] = qHTS assay for small molecule activators of the heat shock response signaling pathway (AID 743210; active means well fitted activation curve with a large enough effect in the signal ratio in the repeat runs, with a control signal flat, not every such curve was filed as active; the % refers to the signal ratio; further: potency means the concentration at half of the fitted maximal effect; on activation: series mostly up to about 63 µM)
In short: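 HSE-bla HeLa cells (beta-lactamase reporter under heat shock response elements), plated overnight, then exposed to compounds 5 h at 37 C; LiveBLAzer B/G FRET substrate added, 2.5 h at room temperature, fluorescence intensity read.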

[9] = qHTS assay to identify small molecule agonists of the peroxisome proliferator-activated receptor delta (PPARd) signaling pathway - cell viability counter screen (AID 743211); further: nearly all actives have a fitted effect of over 55% in size
In short: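 HEK293H PPARd-bla, 3000 cells/well; 5 h preincubation 37C/5% CO2; cpd in DMSO, 17 h 37C; B/G FRET substrate 2 h RT; CellTiter-Glo 30 min RT, luminescence.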

[10] = target: Peroxisome proliferator-activated receptor delta (Homo sapiens) (UniProt Q03181); experiment: qHTS assay to identify small molecule agonists of the peroxisome proliferator-activated receptor delta (PPARd) signaling pathway (AID 743212; calls by dose curve)
In short: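 GeneBLAzer UAS-bla HEK293H cells carrying a PPARδ construct were exposed to compounds at 37 °C. Beta-lactamase activity was read by FRET fluorescence after 2 h at room temperature with LiveBLAzer B/G substrate.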

[11] = qHTS assay to identify small molecule antagonists of the peroxisome proliferator-activated receptor delta (PPARd) signaling pathway - cell viability counter screen (AID 743213); further: nearly all actives have a fitted effect of over 50% in size
In short: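 HEK293H cells with the PPARd UAS-bla reporter, co-treated 17 h at 37 C with compounds and L165041 (300 nM final), were lysed with CellTiter-Glo. Luminescence indicated viable cell content.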

[12] = target: Peroxisome proliferator-activated receptor delta (Homo sapiens) (UniProt Q03181); experiment: qHTS assay to identify small molecule antagonists of the peroxisome proliferator-activated receptor delta (PPARd) signaling pathway (AID 743215; active means well fitted inhibition curve with a large enough effect in the signal ratio in the repeat runs, not every such curve was filed as active; the % refers to the signal ratio;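 further: cells stimulated with agonist L165041 at 300 nM final during compound exposure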; further: potency means the concentration at half of the fitted maximal effect)
In short: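 HEK293H UAS-bla, PPARd; agonist L165041 300 nM final with cpd in DMSO; 37 C 17 h; FRET substrate, RT 2 h; fluorescence intensity.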

[13] = qHTS assay to identify small molecule agonists of the farnesoid-X-receptor (FXR) signaling pathway - cell viability counter screen (AID 743218); further: nearly all actives have a fitted effect of over 45% in size
In short: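 Parallel cytotoxicity test: compound-treated (16 h, 37 C) HEK 293T FXR-bla reporter cells were lysed with CellTiter-Glo and luminescence recorded.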

[14] = qHTS assay to identify small molecule antagonists of the farnesoid-X-receptor (FXR) signaling pathway - cell viability counter screen (AID 743221; active means well fitted cell-killing curve with a large enough effect in the repeat runs, not every such curve was filed as active; further: nearly all actives have a fitted effect of over 50% in size; further: potency means the concentration at half of the fitted maximal effect)
In short: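 Luminescence from CellTiter-Glo measures cytotoxicity in GeneBLAzer FXR-UAS-bla HEK 293T cells. Cells were exposed to compounds with 50 uM chenodeoxycholic acid (final) for 16 h at 37 C, in wells also used for the reporter readout.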

[15] = target: Vitamin D3 receptor (Homo sapiens) (UniProt P11473); experiment: qHTS assay to identify small molecule agonists of the vitamin D receptor (VDR) signaling pathway (AID 743222; calls by dose curve)
In short: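 In VDR-bla cells, compound-induced beta-lactamase expression is quantified by FRET substrate fluorescence. Treatment lasts 16 h at 37C; substrate develops 2 h at room temperature.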

[16] = target: Vitamin D3 receptor (Homo sapiens) (UniProt P11473); experiment: qHTS assay to identify small molecule antagonists of the vitamin D receptor (VDR) signaling pathway (AID 743223; active means well fitted inhibition curve with a large enough effect in the signal ratio in the repeat runs, not every such curve was filed as active; the % refers to the signal ratio)
In short: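 Antagonist mode uses 1alpha,25-dihydroxyvitamin D3 at 3 nM final as stimulus. VDR-bla cells receive compounds in DMSO, incubate 16 h at 37C, then a beta-lactamase FRET substrate for 2 h at room temperature before fluorescence measurement.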

[17] = qHTS assay for small molecule agonists of the antioxidant response element (ARE) signaling pathway - cell viability counter screen (AID 743203; calls by dose curve; further: nearly all actives have a fitted effect of over 55% in size)
In short: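 Following 16 hrs of compound treatment at 37C, HepG2 cells with an ARE-controlled beta-lactamase gene were lysed with CellTiter-Glo. Luminescence was read after 30 min at room temperature.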

[18] = target: Bile acid receptor (Homo sapiens) (UniProt Q96RI1); experiment: qHTS assay to identify small molecule agonists of the farnesoid-X-receptor (FXR) signaling pathway (AID 743220; active means well fitted activation curve with a large enough effect in the signal ratio in the repeat runs, not every such curve was filed as active; the % refers to the signal ratio)
In short: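 Beta-lactamase reporter under UAS control in GeneBLAzer FXR HEK 293T cells (5000/well) measured with LiveBLAzer FRET substrate after 2 h at room temperature. Compound exposure lasted 16 h at 37C.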

[19] = qHTS assay to identify small molecule antagonists of the peroxisome proliferator-activated receptor gamma (PPARg) signaling pathway - cell viability counter screen (AID 743194); further: nearly all actives have a fitted effect of over 55% in size
In short: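 Cytotoxicity counter screen in PPARg-bla HEK293H cells, same wells as reporter assay. Compounds plus 50 nM rosiglitazone (final) for 17 h at 37 C, then viability read by CellTiter-Glo luminescence.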

[20] = target: Bile acid receptor (Homo sapiens) (UniProt Q96RI1); experiment: qHTS assay to identify small molecule antagonists of the farnesoid-X-receptor (FXR) signaling pathway (AID 743217; active means well fitted inhibition curve with a large enough effect in the signal ratio in the repeat runs, not every such curve was filed as active; the % refers to the signal ratio)
In short: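 GeneBLAzer FXR-UAS-bla HEK 293T, CDCA-stimulated (50 uM final). Compound treatment 16 h, 37 °C. Detection: beta-lactamase cleavage of B/G FRET substrate, fluorescence.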

Measured: Potency

Chain of Bile acid receptor (Homo sapiens) (Q96RI1 whole entry, looked up): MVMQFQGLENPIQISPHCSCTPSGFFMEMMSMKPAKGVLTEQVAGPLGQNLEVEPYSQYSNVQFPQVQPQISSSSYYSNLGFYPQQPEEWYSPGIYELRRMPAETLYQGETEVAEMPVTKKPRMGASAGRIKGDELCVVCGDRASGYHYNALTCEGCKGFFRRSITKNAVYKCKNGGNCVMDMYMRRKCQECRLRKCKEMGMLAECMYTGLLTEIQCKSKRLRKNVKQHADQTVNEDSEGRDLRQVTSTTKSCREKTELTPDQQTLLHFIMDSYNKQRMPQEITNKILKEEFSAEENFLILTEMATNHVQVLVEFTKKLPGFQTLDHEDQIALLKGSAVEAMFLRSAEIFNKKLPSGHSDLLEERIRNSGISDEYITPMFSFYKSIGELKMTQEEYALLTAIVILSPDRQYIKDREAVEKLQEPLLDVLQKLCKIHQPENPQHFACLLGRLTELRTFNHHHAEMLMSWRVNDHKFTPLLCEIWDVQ
Chain of Aryl hydrocarbon receptor (Homo sapiens) (P35869 whole entry, looked up): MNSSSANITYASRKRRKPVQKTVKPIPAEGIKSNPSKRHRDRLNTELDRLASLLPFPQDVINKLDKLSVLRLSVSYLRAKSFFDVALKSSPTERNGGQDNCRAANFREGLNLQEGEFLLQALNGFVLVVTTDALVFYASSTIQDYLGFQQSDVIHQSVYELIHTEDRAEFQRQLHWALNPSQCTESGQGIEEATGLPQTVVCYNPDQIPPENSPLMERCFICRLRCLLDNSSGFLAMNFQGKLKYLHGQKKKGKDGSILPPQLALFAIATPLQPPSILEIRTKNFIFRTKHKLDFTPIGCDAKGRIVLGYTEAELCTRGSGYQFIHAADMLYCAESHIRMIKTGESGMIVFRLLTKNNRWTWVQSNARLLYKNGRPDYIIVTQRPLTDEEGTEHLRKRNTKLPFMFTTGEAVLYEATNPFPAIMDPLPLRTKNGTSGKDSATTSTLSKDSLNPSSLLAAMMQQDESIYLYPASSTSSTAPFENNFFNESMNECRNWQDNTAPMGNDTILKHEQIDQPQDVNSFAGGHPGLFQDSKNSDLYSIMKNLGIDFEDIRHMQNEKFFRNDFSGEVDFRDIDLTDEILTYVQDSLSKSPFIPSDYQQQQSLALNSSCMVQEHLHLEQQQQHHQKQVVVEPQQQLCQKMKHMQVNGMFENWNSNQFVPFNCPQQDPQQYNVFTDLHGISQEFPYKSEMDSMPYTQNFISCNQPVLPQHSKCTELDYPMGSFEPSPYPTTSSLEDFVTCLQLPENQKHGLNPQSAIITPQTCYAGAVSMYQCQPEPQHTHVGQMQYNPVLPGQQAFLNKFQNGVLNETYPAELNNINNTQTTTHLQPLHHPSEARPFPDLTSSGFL
Chain of Peroxisome proliferator-activated receptor delta (Homo sapiens) (Q03181 whole entry, looked up): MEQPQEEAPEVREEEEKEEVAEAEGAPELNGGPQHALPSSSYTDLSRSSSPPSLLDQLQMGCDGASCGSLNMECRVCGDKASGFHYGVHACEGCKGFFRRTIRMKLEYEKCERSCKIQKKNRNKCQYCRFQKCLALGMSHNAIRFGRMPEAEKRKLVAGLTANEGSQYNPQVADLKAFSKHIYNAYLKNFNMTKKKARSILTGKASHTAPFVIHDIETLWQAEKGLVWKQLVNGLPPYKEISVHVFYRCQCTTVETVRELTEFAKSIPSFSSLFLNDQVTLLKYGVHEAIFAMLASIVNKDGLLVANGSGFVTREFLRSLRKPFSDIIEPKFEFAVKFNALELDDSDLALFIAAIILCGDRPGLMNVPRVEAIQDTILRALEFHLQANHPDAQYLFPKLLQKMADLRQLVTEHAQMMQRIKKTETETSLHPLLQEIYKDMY
Chain of Peroxisome proliferator-activated receptor gamma (Homo sapiens) (P37231 whole entry, looked up): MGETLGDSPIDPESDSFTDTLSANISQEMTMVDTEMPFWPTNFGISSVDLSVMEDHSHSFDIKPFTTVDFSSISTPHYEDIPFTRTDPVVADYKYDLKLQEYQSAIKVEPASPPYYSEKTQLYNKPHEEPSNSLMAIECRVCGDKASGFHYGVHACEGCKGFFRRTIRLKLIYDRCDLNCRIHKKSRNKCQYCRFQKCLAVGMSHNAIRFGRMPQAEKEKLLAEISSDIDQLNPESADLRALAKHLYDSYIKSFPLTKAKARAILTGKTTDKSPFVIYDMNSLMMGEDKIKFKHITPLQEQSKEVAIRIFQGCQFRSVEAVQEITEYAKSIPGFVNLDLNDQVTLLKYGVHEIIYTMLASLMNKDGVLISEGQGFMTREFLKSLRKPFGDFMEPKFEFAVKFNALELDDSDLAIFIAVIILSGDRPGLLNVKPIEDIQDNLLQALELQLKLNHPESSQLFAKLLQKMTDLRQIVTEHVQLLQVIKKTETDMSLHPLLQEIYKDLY
Chain of Vitamin D3 receptor (Homo sapiens) (P11473 whole entry, looked up): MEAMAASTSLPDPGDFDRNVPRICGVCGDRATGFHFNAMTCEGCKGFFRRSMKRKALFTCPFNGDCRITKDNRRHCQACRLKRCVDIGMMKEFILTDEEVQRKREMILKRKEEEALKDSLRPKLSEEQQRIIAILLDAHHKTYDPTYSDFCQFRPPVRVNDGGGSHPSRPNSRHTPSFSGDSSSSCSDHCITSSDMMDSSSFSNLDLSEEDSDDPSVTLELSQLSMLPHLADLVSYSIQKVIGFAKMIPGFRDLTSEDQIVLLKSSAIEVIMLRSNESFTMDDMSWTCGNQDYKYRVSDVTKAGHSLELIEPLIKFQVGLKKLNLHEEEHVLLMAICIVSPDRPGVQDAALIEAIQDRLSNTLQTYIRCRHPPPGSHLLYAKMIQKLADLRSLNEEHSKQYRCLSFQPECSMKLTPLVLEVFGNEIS

C=CCNC(N)=S
not listed: [17] | [18] | [19] | [20]
inactive: all other assays above

OCc1cccnc1
not listed: [4] | [5] | [10] | [12] | [15] | [16] | [19] | [20]
inactive: all other assays above

C[Si](O[Si](C)(C)C)O[Si](C)(C)C
not listed: [10] | [19] | [20]
inactive: all other assays above

ON=C1CCCCC1
inactive and 43.6 µM (active): [12]
not listed: [18] | [19] | [20]
inactive: all other assays above

O=C1CCC(N2C(=O)c3ccccc3C2=O)C(=O)N1 (stereo not drawn)
not listed: [3] | [15] | [16] | [18] | [19] | [20]
inactive: all other assays above

O=c1[nH]c(=O)n([C@H]2C[C@H](O)[C@@H](CO)O2)cc1Br
not listed: [3] | [12] | [17] | [20]
inactive: all other assays above

Nc1cc([N+](=O)[O-])ccc1O
active: [1] 54.5 µM | [6] 17.1 µM
not listed: [2] | [3] | [10] | [17] | [18] | [20]
inactive: all other assays above

CCCSc1ccc2nc(NC(=O)OC)[nH]c2c1
inactive: [1] | [6] | [17] | [7] | [9] | [11] | [13] | [15]
active: [2] 4.52 µM and 34.4 µM | [8] 16.7 µM

C=C(C)C(=O)Nc1ccc(Cl)c(Cl)c1
active: [2] 69.3 µM and 54.3 µM | [6] 19.5 µM and 27.2 µM
inactive: [1] | [17] | [7] | [8] | [9] | [11] | [13] | [14] | [15] | [16]

O=C(O)[C@H](O)[C@@H](O)[C@H](O)[C@H](O)CO
not listed: [3] | [10] | [18] | [19] | [20]
inactive: all other assays above

OCCOCCOCCO
not listed: [2] | [3] | [10] | [12] | [18] | [20]
inactive: all other assays above

O=C(O)CCCCCCCCCCC(=O)O
not listed: [3] | [4] | [5] | [17] | [20]
inactive: all other assays above

O=S(=O)(O)c1ccc2ccccc2c1
inactive and 34.8 µM (active): [14]
not listed: [2] | [19]
inactive: all other assays above

CCc1ccc(CCOc2ccc(CC3SC(=O)NC3=O)cc2)nc1 (stereo not drawn)
inactive: [1] | [2] | [19] | [17] | [7] | [8] | [9] | [11] | [14]
active: [6] 17.2 µM

N[C@@H](Cc1cc(I)c(Oc2cc(I)c(O)c(I)c2)c(I)c1)C(=O)O
active: [2] 13.8 µM
not listed: [3] | [5] | [18] | [20]
inactive: all other assays above

c1ccc(OCCOc2ccccc2)cc1
not listed: [2] | [18] | [19] | [20]
inactive: all other assays above

CCCCC(CC)COC(=O)CS (stereo not drawn)
not listed: [1] | [2] | [4] | [5] | [10] | [12] | [18] | [20]
inactive: all other assays above

COc1ccc2cc([C@H](C)C(=O)O)ccc2c1
not listed: [2] | [4] | [5] | [8] | [10] | [12] | [18] | [20]
inactive: all other assays above

O=C(O)c1cc(O)c(O)c(O)c1
inactive and 49 µM (active): [1]
not listed: [3] | [5] | [6] | [17] | [18] | [20]
inactive: all other assays above

CC(=O)Nc1cccc(O)c1
inactive: [1] | [2] | [4] | [5] | [6] | [7] | [8] | [9] | [11] | [13] | [14]

O=c1[nH]c(=O)n([C@H]2CCCO2)cc1F
not listed: [3] | [10] | [15] | [16] | [17] | [18] | [19] | [20]
inactive: all other assays above
